Assay outcomes as filed in PubChem.
The list is not random: actives were taken first. Their share in the collection is about 8%.
PTK2B oligo ant: antagonists of human Pyk2 oligomerization. Q293 cells, Pyk2 FERM NanoBiT luminescence; active compounds read low. Q14289. AID 1347419. z-score (the deposit names both 25 µM and 10 µM). actives 0.83% (n = 99,000);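 active = Z-score of -3 or lower, scaled per plate to the spread of control and sample wells; inactive = z-score above -3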;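 also: negative z-score means lost luminescence so less FERM oligomerization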
PostGolgi yeast: growth inhibition of a yeast mutant, post-Golgi transport screen. post-Golgi transport phenotypic cell assay. inhibition, % at 10 µM. actives 0.9% (n = 98,000). AID 739;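 also: yeast cells grown in 1536-well plates; yeast grown about 18 h at 30C before absorbance read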
PostGolgi ctrl: growth of the yeast control strain, post-Golgi counter-screen; efflux-deficient yeast background strain, growth absorbance A615, 16 h; inhibition, % at 10 µM; actives 5% (n = 98,000)
Cav3 T inh: human Cav3.2 channel inhibition, primary screen. actives 4% (n = 100,000). B-score at 10 µM. Cav3.2-expressing cells, Fluo-4 calcium fluorescence FDSS; active compounds read low. AID 449739. O95180;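 active = single-dose well whose peak fluorescence ratio is a statistical outlier from its plate by either plate-standardised score or position-corrected B-score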
* marks the source's active call; other numbers are inactive results; nt = not tested or not shown. Rule as the data show it, unless noted: active = inhibition above about 30%; inactive = the rest.

SMILES	PTK2B oligo ant	PostGolgi yeast	PostGolgi ctrl	Cav3 T inh
CCC1Oc2ccccc2N(CC(=O)Nc2ccc(OC)cc2OC)C1=O (configuration not stated)	-0.89	0	0	0.0051
Cc1cccc(Cn2c(=O)n(-c3ccc(CC(=O)NCc4ccco4)cc3)c(=O)c3sccc32)c1	nt	4	3	-0.089
O=c1[nH]c2ccc(Cl)cc2c(-c2ccccc2)c1N1CCOCC1	nt	-2	29	-0.0065
COc1cccc(N2CCN(c3c(C#N)c(C(F)(F)F)nn3C)CC2)c1	-0.04	1	51*	-0.15
CCCc1nnc(NC(=O)CCC(=O)Nc2ccc(F)cc2)s1	0.15	4	8	-0.054
O=C1c2oc3ccc(Cl)cc3c(=O)c2C(c2ccccn2)N1CCCN1CCOCC1 (configuration not stated)	nt	nt	nt	0.72
COC(=O)CN(c1ccc(OC)cc1)S(=O)(=O)c1c(C)noc1C	0.21	1	33*	0.27
C[C@H]1CCC[C@@]2(O[C@H](CCO)C[C@H](O)[C@H]2O)O1	nt	nt	nt	0.55
CCN(C(=O)CSc1nc2ccccc2n1CCc1ccccc1)C1CCS(=O)(=O)C1 (configuration not stated)	-0.27	-1	18	0.33
CCOC(=O)c1oc2ccc(S(=O)(=O)n3nc(-c4ccc(Cl)cc4)cc3N)cc2c1C	nt	4	7	-0.61
Cc1cccc(-c2cc3nc4c(c(N5CCCC(O)C5)n3n2)CCC4)c1 (configuration not stated)	0.81	-1	79*	-0.17
O=C(O)CCn1c2c(c3ccccc31)CCCC2	0.66	2	48*	0.71
CCOc1ccc2nc(NC(=O)CSc3nnnn3C3CCCCC3)sc2c1	-0.71	16	42*	-1.7
O=C(O)C1(c2cccc(Cl)c2)CCC1	-0.15	6	9	-0.74
Cc1nn(CC(=O)Nc2sc3c(c2C#N)CCC(C(C)(C)C)C3)c(C)c1[N+](=O)[O-] (configuration not stated)	0.9	4	35*	-2.7
Cc1cc(C(=O)NNC(=S)NC(C)c2ccccc2)c2ccccc2n1 (configuration not stated)	2.3	4	-1	0.27
O=C(CSc1nnc(-c2c[nH]c3ccccc23)o1)N(Cc1ccccc1)c1ccc(F)cc1	-3.3*	-5	53*	-2.5
COc1ccc(S(=O)(=O)N2CCN(CC(=O)Nc3cc(OC)cc(OC)c3)CC2)cc1	-0.76	-2	17	nt
COc1cc2c(cc1NC(=O)CSc1nc3ccccc3[nH]1)oc1ccccc12	-1.1	2	74*	-0.77
O=C(Nc1ccc(Cl)c(Cl)c1)c1ccncc1	1.8	-2	3	0.87
COc1ccc(-c2nc(N)ncc2Oc2ccccc2Br)c(O)c1	-2.7	-5	8	nt
Cc1ccnc(N/C=C(\C#N)c2nc(-c3cccc(Br)c3)cs2)c1	-0.31	6	8	-1.8
CN1CCc2nc(SCc3ccc(Cl)cc3)c(C#N)c(-c3cccs3)c2C1	nt	nt	nt	-2.1
COc1ccc2[nH]c(=O)c(-c3nnn(-c4ccc(Cl)nc4)n3)cc2c1	nt	nt	nt	-0.12
O=C(c1cccs1)N1CCc2c([nH]c3ccccc23)C1c1ccc(Cl)cc1 (configuration not stated)	-2.4	1	30*	-2.6
SMILES	PTK2B oligo ant	PostGolgi yeast	PostGolgi ctrl	Cav3 T inh
COc1ccc(CN(C(=O)CSc2nnc(-c3ccccc3C)o2)c2ccc(F)cc2)cc1	-0.77	nt	nt	-4.7*
CCOC(=O)C(C(=O)Nc1ccc(C)cc1)C1CCCCC1 (configuration not stated)	-1.5	-4	40*	0.75
CCCNS(=O)(=O)c1cc(Br)cc2c1N(C(=O)CC)CC2	1.2	11	34*	0.74
Cc1cc(OC(C)C(=O)N/N=C/CC(C)c2ccccc2)ccc1Cl (configuration not stated)	3.6	-7	-2	-6.5*
CS(=O)(=O)Nc1ccc(C(=O)NCc2cccnc2)cc1	0.58	0	31*	1.4
CCCN(CCC)c1nc(N)nc(-c2cc(Cl)ccc2OC)n1	0.3	9	56*	-1.2
C/C(=C\c1ccccc1)C(=O)Nc1cc(C)on1	-0.54	9	6	0.026
CN(C)C(=O)CSc1nc(-c2ccccc2)nc2c1CCCC2	-0.59	nt	nt	-0.47
C=CCCC(=O)Nc1nc(C)c(-c2csc(Nc3cc(OC)ccc3OC)n2)s1	nt	3	33*	-0.028
S=C(Nc1ccc(Cl)cc1Cl)Nc1ccccc1Oc1ccccc1	0	5	12	-2.8
CCCN(CCC)C(=O)C1CCN(c2cc(C)nc3c(-c4ccc(OC)c(OC)c4)c(C)nn23)CC1	nt	-4	6	-1.4
Clc1ccc(-n2c(SC/C=C/c3ccccc3)nnc2-c2cccnc2)cc1	-1.2	-7	35*	-0.25
COc1cc2c(C(=O)N3CCN(c4ccccc4)CC3)c(C)oc2cc1Br	1.2	0	35*	-3.3
